The values below come from PubChem BioAssay (EPA / NIEHS).

Each structure is given as a SMILES string. The source made the active and inactive calls. How the source made its calls: active means hit-call score of the fitted dose curve at least 0.9, where 1 is the maximum; inactive means score below 0.9.

For orientation: AC50 means the concentration giving half of the maximal activity seen.

Details in all cases: mRNA level, 48 h; actives raise or lower the signal
Read-out in assay [1]: Tumor necrosis factor receptor superfamily member 6 (Homo sapiens) (UniProt P25445)
The assay is described as follows: LTEA_HepaRG_FAS: Life Technologies and Expression Analysis (LTEA) Assay for Fas cell surface death receptor (FAS) using HepaRG (AID 2283447). The method, boiled down: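 Differentiated human HepaRG cells, pre-cultured 48 h, were exposed in duplicate for 48 h to 8-point half-log concentrations (top 100 uM, 0.5% DMSO) in serum-free induction medium; FAS mRNA measured by qRT-PCR, normalized to ACTB/GAPDH/POLR2A, bidirectional fit versus DMSO.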

Read-out in assay [2]: Fatty acid synthase (Homo sapiens) (UniProt P49327)
The assay is described as follows: LTEA_HepaRG_FASN: Life Technologies and Expression Analysis (LTEA) Assay for Fatty Acid Synthase (FASN) using HepaRG (AID 2283448). Summed up:
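Transcript-level assay: HepaRG liver cells are treated for 48 h across an eight-point range topping at 100 uM, and FASN mRNA, normalized to three housekeeping genes, is compared with DMSO controls in both directions.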

Read-out in assay [3]: Cyclin D2 (CCND2), CCND2 (gene 894)
The assay is described as follows: LTEA_HepaRG_CCND2: Life Technologies and Expression Analysis (LTEA) Assay for Cyclin D2 (CCND2) using HepaRG (AID 2283449).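 Further: CCND2 transcript measured by TaqMan qRT-PCR and normalised to three housekeeping genes.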 The method, boiled down: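 Differentiated human HepaRG cells were exposed for 48 h in serum-free induction medium to eight half-log concentrations topping at 100 uM (0.5% DMSO vehicle). CCND2 mRNA was quantified by TaqMan qRT-PCR, normalised to ACTB, GAPDH and POLR2A, and fitted bidirectionally against DMSO.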

Read-out in assay [4]: Cyclin Dependent Kinase Inhibitor 1A (CDKN1A), CDKN1A (gene 1026)
Description: LTEA_HepaRG_CDKN1A: Life Technologies and Expression Analysis (LTEA) Assay for Cyclin Dependent Kinase Inhibitor 1A (CDKN1A) using HepaRG (AID 2283450). Summed up: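 HepaRG, 48 h dosing, 8-pt half-log series from 100 uM top, 0.5% DMSO vehicle, duplicates. Readout: TaqMan qRT-PCR of CDKN1A transcript, housekeeping-normalized (ACTB, GAPDH, POLR2A). Up/down curve fit relative to DMSO.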

Read-out in assay [5]: catalase (CAT), CAT (gene 847)
Description: LTEA_HepaRG_CAT: Life Technologies and Expression Analysis (LTEA) Assay for catalase (CAT) using HepaRG (AID 2283452). Summed up: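 Differentiated HepaRG cells in serum-free induction medium were dosed 48 h in duplicate, eight half-log concentrations from 100 uM in 0.5% DMSO. Transcript measured by TaqMan qRT-PCR, normalised to ACTB/GAPDH/POLR2A, fitted bidirectionally against DMSO.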

Read-out in assay [6]: flavin-containing dimethylaniline monooxygenases 3 (FMO3), FMO3 (gene 2328)
The assay is described as follows: LTEA_HepaRG_FMO3: Life Technologies and Expression Analysis (LTEA) Assay for flavin-containing dimethylaniline monooxygenases 3 (FMO3) using HepaRG (AID 2283453). The method, boiled down:
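HepaRG, 48 h exposure, 8-pt half-log series from 100 uM, 0.5% DMSO vehicle, duplicates; FMO3 transcript by Fluidigm TaqMan qRT-PCR, housekeeping-normalized; gain/loss fit vs DMSO.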

Read-out in assay [7]: Cytochrome P450 (CYP1A1), CYP1A1 (gene 1543)
Description: LTEA_HepaRG_CYP1A1: Life Technologies and Expression Analysis (LTEA) Assay for Cytochrome P450 (CYP1A1) using HepaRG (AID 2283454). The method, boiled down:
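qRT-PCR read-out: CYP1A1 transcript normalized to three housekeeping genes, fitted bidirectionally against 0.5% DMSO vehicle baseline. Human HepaRG cells, 48 h chemical exposure, 8-point half-log series topping at 100 uM.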

Read-out in assay [8]: CFLAR gene, CFLAR (gene 8837)
The assay is described as follows: LTEA_HepaRG_CFLAR: Life Technologies and Expression Analysis (LTEA) Assay for CFLAR gene using HepaRG (AID 2283455). Summed up: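 HepaRG cells were plated for 48 h, switched to serum-free induction medium, then exposed in duplicate for 48 h to 8 concentrations (top 100 uM, half-log steps, 0.5% DMSO). CFLAR mRNA was measured by qRT-PCR, normalized to ACTB, GAPDH and POLR2A.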

Read-out in assay [9]: Forkhead box O1 (FOXO1), FOXO1 (gene 2308)
Description: LTEA_HepaRG_FOXO1: Life Technologies and Expression Analysis (LTEA) Assay for Forkhead box O1 (FOXO1) using HepaRG (AID 2283456). The method, boiled down: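 Differentiated human HepaRG cells in serum-free induction medium were exposed in duplicate for 48 h to eight half-log concentrations (top 100 uM, 0.5% DMSO). FOXO1 mRNA was measured by TaqMan qRT-PCR, normalised to ACTB, GAPDH and POLR2A, and fitted bidirectionally against DMSO.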

Read-out in assay [10]: growth arrest and DNA damage 45 (GADD45A), GADD45A (gene 1647)
Description: LTEA_HepaRG_GADD45A: Life Technologies and Expression Analysis (LTEA) Assay for growth arrest and DNA damage 45 (GADD45A) using HepaRG (AID 2283458). Summed up: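 Human HepaRG liver cells are treated in duplicate for 48 h with chemicals in 0.5% DMSO, highest concentration 100 uM. Expression is read by qRT-PCR and analyzed in both directions against vehicle.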

Read-out in assay [11]: Forkhead box O3 (FOXO3), FOXO3 (gene 2309)
Description: LTEA_HepaRG_FOXO3: Life Technologies and Expression Analysis (LTEA) Assay for Forkhead box O3 (FOXO3) using HepaRG (AID 2283459). The method, boiled down:
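Differentiated human HepaRG cells in serum-free induction medium were exposed in duplicate for 48 h to eight half-log concentrations up to 100 uM in 0.5% DMSO. FOXO3 mRNA was quantified by qRT-PCR, normalized to ACTB, GAPDH and POLR2A, with bidirectional fitting versus DMSO.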

Read-out in assay [12]: ABC Transporter (ABCB1), ABCB1 (gene 5243)
The assay is described as follows: LTEA_HepaRG_ABCB1: Life Technologies and Expression Analysis (LTEA) Assay for ABC Transporter (ABCB1) using HepaRG (AID 2283460). The method, boiled down: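 Differentiated human HepaRG cells, plated 48 h then switched to serum-free induction medium, were exposed in duplicate to eight half-log concentrations up to 100 uM in 0.5% DMSO for 48 h. ABCB1 mRNA was measured by TaqMan qRT-PCR, normalized to ACTB/GAPDH/POLR2A.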

Read-out in assay [13]: growth arrest and DNA damage 45 (GADD45B), GADD45B (gene 4616)
The assay is described as follows: LTEA_HepaRG_GADD45B: Life Technologies and Expression Analysis (LTEA) Assay for growth arrest and DNA damage 45 (GADD45B) using HepaRG (AID 2283461). Summed up:
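qRT-PCR read-out (Fluidigm TaqMan, housekeeping-normalized) of mRNA change in human HepaRG cells after 48 h chemical exposure; 8-point curve, top 100 uM, half-log steps, 0.5% DMSO vehicle; gain or loss fitted relative to DMSO baseline.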

Read-out in assay [14]: ABC Transporter (ABCC3), ABCC3 (gene 8714)
The assay is described as follows: LTEA_HepaRG_ABCC3: Life Technologies and Expression Analysis (LTEA) Assay for ABC Transporter (ABCC3) using HepaRG (AID 2283462). The method, boiled down: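 qRT-PCR read-out of ABCC3 transcript, normalized to three housekeeping genes (ACTB, GAPDH, POLR2A), after 48 h chemical exposure of human HepaRG cells. Eight half-log concentrations, highest 100 uM, in 0.5% DMSO; gain or loss fitted relative to DMSO baseline.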

Read-out in assay [15]: ABC Transporter (ABCB11), ABCB11 (gene 8647)
The assay is described as follows: LTEA_HepaRG_ABCB11: Life Technologies and Expression Analysis (LTEA) Assay for ABC Transporter (ABCB11) using HepaRG (AID 2283463). Summed up:
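Differentiated human HepaRG cells were exposed for 48 h in serum-free induction medium to eight half-log concentrations up to 100 uM in 0.5% DMSO. ABCB11 mRNA was quantified by qRT-PCR, normalized to ACTB, GAPDH and POLR2A, and fitted bidirectionally versus DMSO.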

Read-out in assay [16]: ABC Transporter (ABCC2), ABCC2 (gene 1244)
The assay is described as follows: LTEA_HepaRG_ABCC2: Life Technologies and Expression Analysis (LTEA) Assay for ABC Transporter (ABCC2) using HepaRG (AID 2283464). The method, boiled down: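 qRT-PCR (TaqMan, Fluidigm array) read-out of ABCC2 mRNA, normalized to three housekeeping genes. Differentiated HepaRG cells were treated 48 h in serum-free induction medium with 8-point half-log series from 100 uM in 0.5% DMSO; curves fitted bidirectionally relative to DMSO.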

Read-out in assay [17]: Broad substrate specificity ATP-binding cassette transporter ABCG2 (Homo sapiens) (UniProt Q9UNQ0)
Description: LTEA_HepaRG_ABCG2: Life Technologies and Expression Analysis (LTEA) Assay for ABC Transporter (ABCG2) using HepaRG (AID 2283465). The method, boiled down:
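Differentiated HepaRG cells in serum-free induction medium were exposed for 48 h, in duplicate, to eight half-log concentrations up to 100 uM in 0.5% DMSO. ABCG2 mRNA was measured by TaqMan qRT-PCR, normalized to ACTB, GAPDH and POLR2A, and fitted bidirectionally versus DMSO.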

Read-out in assay [18]: ATP-citrate lyase (ACLY), ACLY (gene 47)
Description: LTEA_HepaRG_ACLY: Life Technologies and Expression Analysis (LTEA) Assay for ATP-citrate lyase (ACLY) using HepaRG (AID 2283466). The method, boiled down:
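Differentiated human HepaRG cells in serum-free induction medium exposed 48 h, in duplicate, to eight half-log concentrations from 100 uM top in 0.5% DMSO; ACLY mRNA measured by qRT-PCR, normalized to ACTB, GAPDH, POLR2A, fitted bidirectionally versus DMSO.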

Read-out in assay [19]: Cyclin D1 (CCND1), CCND1 (gene 595)
Description: LTEA_HepaRG_CCND1: Life Technologies and Expression Analysis (LTEA) Assay for Cyclin D1 (CCND1) using HepaRG (AID 2283451). The method, boiled down: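 qRT-PCR (Fluidigm 96.96 array) read-out of transcript level, housekeeping-normalized (ACTB/GAPDH/POLR2A). HepaRG cells, 48 h chemical exposure, 8-point half-log series from 100 uM, 0.5% DMSO vehicle; gain or loss relative to DMSO baseline.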

Broad substrate specificity ATP-binding cassette transporter ABCG2 (Homo sapiens), sequence (Q9UNQ0 whole entry, looked up): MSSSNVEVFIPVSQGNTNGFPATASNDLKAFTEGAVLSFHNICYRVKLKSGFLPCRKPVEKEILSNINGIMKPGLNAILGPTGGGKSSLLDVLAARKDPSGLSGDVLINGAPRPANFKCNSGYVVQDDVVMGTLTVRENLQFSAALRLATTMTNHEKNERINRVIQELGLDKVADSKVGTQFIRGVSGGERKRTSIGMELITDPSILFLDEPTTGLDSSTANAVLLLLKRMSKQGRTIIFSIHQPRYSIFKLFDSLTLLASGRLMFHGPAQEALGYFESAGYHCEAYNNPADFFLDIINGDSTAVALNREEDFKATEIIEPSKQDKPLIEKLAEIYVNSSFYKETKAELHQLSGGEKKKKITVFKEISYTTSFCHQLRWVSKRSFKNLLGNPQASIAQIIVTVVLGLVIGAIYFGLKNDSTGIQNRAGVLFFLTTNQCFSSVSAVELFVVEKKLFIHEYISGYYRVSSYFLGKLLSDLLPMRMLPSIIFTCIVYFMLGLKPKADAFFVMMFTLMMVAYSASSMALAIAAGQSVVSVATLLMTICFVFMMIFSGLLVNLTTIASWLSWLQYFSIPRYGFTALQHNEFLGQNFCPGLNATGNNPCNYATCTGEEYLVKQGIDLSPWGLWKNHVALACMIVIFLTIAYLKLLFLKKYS
Fatty acid synthase (Homo sapiens), sequence (P49327 whole entry, looked up): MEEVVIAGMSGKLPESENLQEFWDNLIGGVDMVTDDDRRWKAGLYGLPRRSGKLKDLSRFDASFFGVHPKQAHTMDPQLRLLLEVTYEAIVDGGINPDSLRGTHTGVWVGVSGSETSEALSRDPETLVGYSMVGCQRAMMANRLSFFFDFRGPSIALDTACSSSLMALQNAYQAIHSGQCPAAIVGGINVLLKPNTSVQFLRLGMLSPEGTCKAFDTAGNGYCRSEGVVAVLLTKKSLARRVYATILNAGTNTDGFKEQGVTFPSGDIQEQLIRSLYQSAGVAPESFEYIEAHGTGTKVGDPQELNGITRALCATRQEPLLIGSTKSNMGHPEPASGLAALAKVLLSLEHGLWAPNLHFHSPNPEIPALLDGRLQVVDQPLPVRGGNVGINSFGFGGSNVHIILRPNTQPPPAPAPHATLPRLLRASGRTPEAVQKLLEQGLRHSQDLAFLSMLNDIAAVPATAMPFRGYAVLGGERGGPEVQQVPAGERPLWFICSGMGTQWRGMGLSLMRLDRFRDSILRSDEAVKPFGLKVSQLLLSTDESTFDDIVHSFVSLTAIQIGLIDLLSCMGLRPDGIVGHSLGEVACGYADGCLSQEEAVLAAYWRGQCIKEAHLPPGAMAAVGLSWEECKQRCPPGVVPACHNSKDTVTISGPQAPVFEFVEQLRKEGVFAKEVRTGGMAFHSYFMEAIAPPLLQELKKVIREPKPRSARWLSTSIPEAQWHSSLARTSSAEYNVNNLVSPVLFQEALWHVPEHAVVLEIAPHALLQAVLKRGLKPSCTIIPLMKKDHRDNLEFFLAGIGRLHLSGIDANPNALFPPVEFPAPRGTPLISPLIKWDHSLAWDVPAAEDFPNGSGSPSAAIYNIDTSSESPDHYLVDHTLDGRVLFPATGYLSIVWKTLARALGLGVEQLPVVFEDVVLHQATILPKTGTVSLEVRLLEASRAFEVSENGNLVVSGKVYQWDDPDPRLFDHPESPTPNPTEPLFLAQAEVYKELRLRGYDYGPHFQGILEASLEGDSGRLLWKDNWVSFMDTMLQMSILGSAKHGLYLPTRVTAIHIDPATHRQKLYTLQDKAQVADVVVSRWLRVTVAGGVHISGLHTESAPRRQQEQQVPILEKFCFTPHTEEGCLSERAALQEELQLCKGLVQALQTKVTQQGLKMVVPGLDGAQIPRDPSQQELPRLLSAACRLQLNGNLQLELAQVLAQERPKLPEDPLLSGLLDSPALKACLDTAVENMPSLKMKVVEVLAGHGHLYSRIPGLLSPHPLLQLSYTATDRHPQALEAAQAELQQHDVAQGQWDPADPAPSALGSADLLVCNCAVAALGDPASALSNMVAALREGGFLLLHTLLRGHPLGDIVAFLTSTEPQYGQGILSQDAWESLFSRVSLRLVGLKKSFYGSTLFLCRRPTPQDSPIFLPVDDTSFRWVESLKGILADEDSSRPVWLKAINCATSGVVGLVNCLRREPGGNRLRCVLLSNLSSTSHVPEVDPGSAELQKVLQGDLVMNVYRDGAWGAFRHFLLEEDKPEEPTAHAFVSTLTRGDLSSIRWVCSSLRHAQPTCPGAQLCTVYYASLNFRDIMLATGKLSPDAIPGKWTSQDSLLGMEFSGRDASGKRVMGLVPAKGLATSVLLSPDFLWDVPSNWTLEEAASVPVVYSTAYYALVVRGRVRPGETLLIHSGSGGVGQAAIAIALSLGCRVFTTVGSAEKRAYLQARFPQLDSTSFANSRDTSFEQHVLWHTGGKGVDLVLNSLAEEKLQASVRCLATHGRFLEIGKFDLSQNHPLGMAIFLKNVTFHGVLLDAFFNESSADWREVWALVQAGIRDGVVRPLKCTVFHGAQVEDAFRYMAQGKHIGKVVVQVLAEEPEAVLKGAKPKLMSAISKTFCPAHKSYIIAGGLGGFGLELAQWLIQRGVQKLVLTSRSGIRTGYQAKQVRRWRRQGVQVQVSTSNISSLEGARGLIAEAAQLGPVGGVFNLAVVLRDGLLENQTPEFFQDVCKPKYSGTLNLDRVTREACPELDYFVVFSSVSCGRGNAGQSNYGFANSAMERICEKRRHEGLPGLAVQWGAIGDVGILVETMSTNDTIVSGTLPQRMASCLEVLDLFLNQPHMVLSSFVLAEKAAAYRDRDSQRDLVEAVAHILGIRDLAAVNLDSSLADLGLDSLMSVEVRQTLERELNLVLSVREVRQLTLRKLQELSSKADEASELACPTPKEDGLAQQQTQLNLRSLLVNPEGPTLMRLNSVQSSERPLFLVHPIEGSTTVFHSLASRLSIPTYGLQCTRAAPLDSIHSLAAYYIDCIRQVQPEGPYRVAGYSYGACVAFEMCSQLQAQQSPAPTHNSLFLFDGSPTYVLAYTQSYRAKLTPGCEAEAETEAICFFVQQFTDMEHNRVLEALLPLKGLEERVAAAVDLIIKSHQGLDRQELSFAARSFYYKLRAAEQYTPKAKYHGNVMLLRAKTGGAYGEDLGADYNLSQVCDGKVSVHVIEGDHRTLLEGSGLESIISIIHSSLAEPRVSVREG

For `CC(CO)OC(C)CO` (centres undefined) (tested in a mixture with another compound), the call in [1], in assay [2], in assay [3], in [4], in [5] and in assay [6] was inactive. Besides, the molecule was called inactive in assay [8], in assay [9], in assay [10], in [11], in [12] and in [13]. The outcome in assay [14], in [15], in assay [16], in [17] and in [18] was inactive. Further, the concentration at half-maximal activity (AC50) in assay [7] is 50 µM (active).
On to `CCCCCCCCCCCCCO`, for which the result in [1], in assay [2], in assay [3], in assay [4], in [5] and in assay [6] was inactive. The result in assay [7], in assay [8], in assay [9], in [10], in assay [11] and in [12] was inactive. Also, the result in assay [13], in assay [14], in assay [15], in [16], in [17] and in assay [18] was inactive.
For the molecule `CN[C@H]1CC[C@@H](c2ccc(Cl)c(Cl)c2)c2ccc(S(N)(=O)=O)cc21`, the molecule was called inactive in assay [1], in assay [2], in assay [3], in [4], in [19] and in assay [9]. Also, the outcome in assay [10], in assay [11] and in assay [17] was inactive. In addition, the concentration at half-maximal activity (AC50) in assay [5] was 50 µM (active); in assay [6], 34.1 µM (active); in [7], 76.5 µM (active); in [12], 89.3 µM (active); in [13] it was 80.4 µM (active); in assay [14] it was 12.6 µM (active). The concentration at half-maximal activity (AC50) in [18] is 63.6 µM (active).
As for `CCNc1cccc(C)c1`, the outcome in assay [1], in [2], in assay [3], in [4], in [5] and in assay [6] was inactive. Besides, the molecule was called inactive in assay [8], in assay [9], in assay [10], in assay [11], in assay [12] and in assay [13]. The molecule was called inactive in [14], in assay [16], in assay [17] and in assay [18]. For the same molecule, in assay [7], the half-maximal activity concentration (AC50) is 50 µM (active).
